Screening results from PubChem BioAssay.
IL-1B inflam inh: inflammasome signaling inhibition, IL-1 beta readout; THP-1 LPS/ATP IL-1B secretion, AlphaLISA, 16 h; stronger effect = lower value; activity change, % at 57.5 µM; 4.7% of 360,000 active; AID 743279; in the data active means activity change below about -50%; inconclusive means mostly about -30% to -49%
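Secreted IL-1B measured by AlphaLISA bead assay after 16 h compound exposure of THP-1 cells; compounds (final up to 57.5 uM) added 1 h before LPS (250 ng/mL) and ATP (1.25 mM) stimulation; lower signal means less secretion.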
HT1080-NT tox: kills 2HG-producing HT-1080-NT fibrosarcoma cells | HT-1080-NT fibrosarcoma viability, CellTiter-Glo ATP luminescence, 48 h | Potency, µM (doses to about 46.1 µM), most hits filed as cytotoxic | 1.6% of 360,000 active | AID 686970;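 further: NT is the 2HG producing partner of a matched IDH1 knockdown line; nearly all actives have a fitted effect of over 55% in size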
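HT-1080-NT fibrosarcoma cells (2HG-overproducing), 750 cells/well in RPMI with 5% FBS, dosed after 2 h and incubated 48 h at 37C. CellTiter-Glo luminescence normalized to DMSO and no-cell wells; concentration-response curves fitted and classed.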
DT40 TDP1 CPT: growth inhibition of DT40 Tdp1-/-;hTDP1 cells with camptothecin (screen for TDP1 inhibitors); chicken DT40 Tdp1-/-;hTDP1 cells + 20 nM CPT, ATP luminescence, 48 h; Potency, µM (series often up to 46.2 µM), usual class: inhibitors; 12% of 420,000 active; further: nearly all actives have a fitted effect of over 55% in size
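Chicken DT40 Tdp1-/- cells complemented with human TDP1, 400 cells/well, exposed to compounds plus 20 nM camptothecin for at least 48 h at 37 C; viability read as ATP content by CellTiter-Glo luminescence.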
TDP1 cell noCPT: qHTS for Inhibitors of human tyrosyl-DNA phosphodiesterase 1 (TDP1): qHTS in cells in absence of CPT. DT40 Tdp1-/- hTDP1 cells, no CPT, ATP luminescence, 48 h. Potency, µM (titrated, usually from 46.2 µM), actives largely listed as inhibitors. 15% of 420,000 active; further: nearly all actives have a fitted effect of over 55% in size
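Stably hTDP1-transfected Tdp1-null chicken DT40 cells were treated with library compounds minus camptothecin and grown for at least 48 hr at 37 °C, after which cellular ATP was quantified by luminescence.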
HT1080 IDH1KD tx: toxicity to HT-1080 IDH1 knockdown cells (counter line); 2% of 360,000 active; Potency, µM (doses to about 46.1 µM), usual class: cytotoxic; HT-1080 IDH1 knockdown viability, ATP luminescence, 48 h
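% activity derives from luminescence (CellTiter-Glo), normalised to DMSO and no-cell wells. HT-1080-IDH1KD cells, 750/well, had 48 h compound exposure at 37 °C.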
Numbers stand for hits; [ ] = dose if it differs, or a comment. Only some compounds are listed: those with a hit (about 19% of all), similar ones and a draw of the others. Unless noted, the call rests on the fitted dose curve; in most records, active means well fitted curve in the direction sought with a large enough effect; inconclusive means small, poorly fitted or top-dose-only effect, or another doubt; inactive means no such curve, though single readings can be large; an effect the other way counts as inactive or inconclusive.

Screening Cc1ccccc1CN1CCN(C(=O)c2ccc(F)cc2)CC1 returned IL-1B inflam inh inconclusive, HT1080-NT tox inactive, DT40 TDP1 CPT inconclusive, TDP1 cell noCPT inactive and HT1080 IDH1KD tx inactive.
Screening CCOC(=O)N1CCN(S(=O)(=O)c2ccc3c(c2)CCN3C(=O)C2CC2)CC1 returned IL-1B inflam inh inactive, HT1080-NT tox inactive, DT40 TDP1 CPT inactive, TDP1 cell noCPT inactive and HT1080 IDH1KD tx inactive.
CCC(=O)c1ccc(OCC(O)CNCCc2ccc(Cl)cc2)cc1 (stereo not given) was read as IL-1B inflam inh inconclusive, HT1080-NT tox inconclusive, DT40 TDP1 CPT inconclusive, TDP1 cell noCPT inconclusive and HT1080 IDH1KD tx inactive.
Screening CS(=O)(=O)N(CC(=O)O)c1cc(C(F)(F)F)ccc1Cl returned IL-1B inflam inh inactive, HT1080-NT tox inactive, DT40 TDP1 CPT inactive, TDP1 cell noCPT inactive and HT1080 IDH1KD tx inactive.
Screening COc1ccc(NC(=O)N2CC[C@@]3(CCCNC3)C2)cc1 returned DT40 TDP1 CPT inactive and TDP1 cell noCPT inactive.
Screening CC(C)NC(=S)NC(c1ccccc1)(c1ccccc1)c1ccccc1 returned IL-1B inflam inh inactive, HT1080-NT tox inactive, DT40 TDP1 CPT inconclusive, TDP1 cell noCPT 23.1µM and HT1080 IDH1KD tx inactive.
Screening O=C(/C=C/C=C/c1ccccc1)c1ccco1 returned IL-1B inflam inh inconclusive, HT1080-NT tox inactive, DT40 TDP1 CPT inconclusive, TDP1 cell noCPT 18µM and HT1080 IDH1KD tx inactive.
For COC(=O)CC1C2(C)CC34OC5(C)O[C@@]6(C7/C(=C(/OC)C(C)C)C(=O)OC(c8ccoc8)[C@@]7(C)C(OC(=O)C(C)C)C(OC)[C@]6(O5)[C@@]13C)C(OC)[C@]4(OC)C2OC(C)=O (stereo not given in full) the results were DT40 TDP1 CPT 8.2µM and TDP1 cell noCPT 13µM.
`N/C(=N\OC(=O)CSc1ccccc1)c1ccccn1` gave IL-1B inflam inh inconclusive, HT1080-NT tox inactive, DT40 TDP1 CPT inactive, TDP1 cell noCPT inactive and HT1080 IDH1KD tx inactive.
For O=C(CNC(=O)c1ccco1)Nc1ccc(F)c(Cl)c1 the results were IL-1B inflam inh inactive, HT1080-NT tox inactive, DT40 TDP1 CPT inactive, TDP1 cell noCPT inactive and HT1080 IDH1KD tx inactive.
`CC1CC(=O)N(c2ccc(C(C)C)cc2)C(=O)C1` gave IL-1B inflam inh inactive, HT1080-NT tox inactive, DT40 TDP1 CPT inactive, TDP1 cell noCPT inactive and HT1080 IDH1KD tx inactive.
Screening S=C(NCC1CCCO1)N1CCN(c2cccc(Cl)c2)CC1 (stereo not given) returned IL-1B inflam inh inactive, HT1080-NT tox inactive, DT40 TDP1 CPT inconclusive, TDP1 cell noCPT inconclusive and HT1080 IDH1KD tx inactive.
Screening Fc1ccccc1-c1ccc(/C=N/Nc2nc3ccccc3[nH]2)o1 returned IL-1B inflam inh inactive, HT1080-NT tox inconclusive, DT40 TDP1 CPT inconclusive, TDP1 cell noCPT inconclusive and HT1080 IDH1KD tx 26µM.
For COc1cc(C)ccc1S(=O)(=O)N1CCN(C23CC4CC(CC(C4)C2)C3)CC1 the results were IL-1B inflam inh inactive, HT1080-NT tox inactive, DT40 TDP1 CPT inconclusive, TDP1 cell noCPT 16µM and HT1080 IDH1KD tx inactive.
For Cc1cc(OCC(=O)OCC(=O)N(Cc2ccccc2)C(C)(C)C)ccc1Cl the results were IL-1B inflam inh inactive, HT1080-NT tox inactive, DT40 TDP1 CPT inactive, TDP1 cell noCPT inactive and HT1080 IDH1KD tx inactive.
Cc1cc(C)c2nc(/N=C(\N)NC(=O)c3ccccc3)nc(C)c2c1 was read as IL-1B inflam inh inactive, HT1080-NT tox inactive, DT40 TDP1 CPT inactive, TDP1 cell noCPT 16µM and HT1080 IDH1KD tx inactive.
O=C(CCN=C1NS(=O)(=O)c2ccccc21)N1CCc2ccccc2C1 was read as IL-1B inflam inh inactive, HT1080-NT tox inactive, DT40 TDP1 CPT inactive, TDP1 cell noCPT inactive and HT1080 IDH1KD tx inactive.
Cc1cccc(C(=O)OCC(=O)NC(=O)c2ccccc2)c1O was read as IL-1B inflam inh inactive, HT1080-NT tox inactive, DT40 TDP1 CPT inactive, TDP1 cell noCPT inactive and HT1080 IDH1KD tx inactive.
`COc1ccc(C(=O)Nc2ccc3nc(N4CCN(C)CC4)cc(C)c3c2)c(OC)c1` gave IL-1B inflam inh -86.3, HT1080-NT tox inconclusive, DT40 TDP1 CPT inconclusive, TDP1 cell noCPT inconclusive and HT1080 IDH1KD tx inconclusive.
`Cc1ccc(S(=O)(=O)c2nnn3c2nc(NC(C)C)c2cc(Cl)ccc23)cc1C` gave DT40 TDP1 CPT inactive and TDP1 cell noCPT inactive.
Screening COc1ccc(NC(=O)c2c(NCc3ccc(C)o3)sc3c2CCC(C)C3)c(OC)c1 (stereo not given) returned DT40 TDP1 CPT 21µM and TDP1 cell noCPT inconclusive.
Cc1cc(C(=O)N2CCCC(C(=O)c3ccc4ccccc4c3)C2)n(C)n1 (stereo not given) was read as IL-1B inflam inh inactive, HT1080-NT tox inactive, DT40 TDP1 CPT inconclusive, TDP1 cell noCPT 21µM and HT1080 IDH1KD tx inactive.
Screening CN(Cc1ccccc1)C1=CC(=[N+]2CCCC2)CC(C)(C)C1 returned IL-1B inflam inh -52, HT1080-NT tox inconclusive, DT40 TDP1 CPT 0.33µM, TDP1 cell noCPT 0.23µM and HT1080 IDH1KD tx inconclusive.
Screening Cc1nc2ccccc2c(=O)n1-c1ccc(NC(=O)c2cccc([N+](=O)[O-])c2)cc1 returned DT40 TDP1 CPT 18µM and TDP1 cell noCPT 21µM.
Screening COC(=O)CNC(=O)C1Cc2ccccc2CN1S(=O)(=O)c1cccs1 (stereo not given) returned IL-1B inflam inh -74, HT1080-NT tox inactive, DT40 TDP1 CPT inactive, TDP1 cell noCPT inactive and HT1080 IDH1KD tx inactive.
For CC1(C)Cc2c(sc3[nH]c(=S)[nH]c(=O)c23)CO1 the results were IL-1B inflam inh inactive, HT1080-NT tox inactive, DT40 TDP1 CPT inactive, TDP1 cell noCPT inactive and HT1080 IDH1KD tx inactive.
`CCn1c(=O)c2cc(C(=O)NCCCN3CCN(c4ccc(F)cc4)CC3)sc2c2ccccc21` gave DT40 TDP1 CPT 18µM and TDP1 cell noCPT 6.5µM.
`CN(Cc1ccccc1F)C(=O)c1cccc(NC(=O)CC2SC(N3CCCCC3)=NC2=O)c1` (stereo not given) gave IL-1B inflam inh inactive, HT1080-NT tox inactive, DT40 TDP1 CPT 18µM, TDP1 cell noCPT 23µM and HT1080 IDH1KD tx inactive.
For Cc1nnc(NCCc2ccccc2)c2ccccc12 the results were IL-1B inflam inh inactive, HT1080-NT tox inactive, DT40 TDP1 CPT inconclusive, TDP1 cell noCPT 23µM and HT1080 IDH1KD tx inactive.
Screening Cc1cc(N2CCN(c3ccc(F)cc3)CC2)nc(-c2ccccc2)n1 returned IL-1B inflam inh inactive, HT1080-NT tox inactive, DT40 TDP1 CPT 9.2µM, TDP1 cell noCPT 8.2µM and HT1080 IDH1KD tx inactive[9.24 µM].
Screening CCOC(=O)c1cc(-c2ccccc2)sc1NC(=O)C(C)N1C(=O)NC(C)(c2ccc(Cl)cc2)C1=O (stereo not given) returned IL-1B inflam inh -53, HT1080-NT tox inactive, DT40 TDP1 CPT inactive, TDP1 cell noCPT inactive and HT1080 IDH1KD tx inactive.
`COc1cc(NC(=O)C2CCN(c3cnccn3)CC2)cc(OC)c1OC` gave IL-1B inflam inh inactive, HT1080-NT tox inactive, DT40 TDP1 CPT inactive, TDP1 cell noCPT inactive and HT1080 IDH1KD tx inactive.
For CC1CN(C(=O)c2ccccc2)c2ccccc2NC1=O (stereo not given) the results were IL-1B inflam inh inactive, HT1080-NT tox inactive, DT40 TDP1 CPT inactive, TDP1 cell noCPT inactive and HT1080 IDH1KD tx inactive.
`Cc1cc(C)c(C)c(S(=O)(=O)Nc2ccccc2C(=O)NCCCn2ccnc2)c1C` gave IL-1B inflam inh inactive, HT1080-NT tox inconclusive, DT40 TDP1 CPT 4.61µM, TDP1 cell noCPT 5.8µM and HT1080 IDH1KD tx inconclusive.
